In PubChem BioAssay AID1159580 (chemical genetic matrix, 2015):
Out of some 5,500 compounds screened, about 2,000 (36%) were called active. Roughly 18% stayed inconclusive and do not appear here. Rule as the data show it: active = normalized growth mostly below about 0.91 (no sharp cut-off); inconclusive = no clear call, values can overlap the other calls; inactive = mostly above about 0.92. This is one part of the list.

Experiment: chemical genetic growth profiling, strain panel (AID 1159580);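 also: tested at 20 µM; growth read once vehicle control cultures reached saturation at 30 °C; 1 = growth at the plate median or of vehicle wells; lower values mean less growth of the strain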
Settings: S. cerevisiae deletion strains, growth OD

Measured: normalized growth

COC(=O)c1c(OC)cc2c(c1C)Oc1c(Cl)c(OC(C)=O)c(Cl)c(C)c1C(=O)O2
inactive: locus YAL021C, strain ccr4, active compounds read low 1.02 | locus YAL026C, strain drs2, active compounds read low 1 | locus YAL030W, strain snc1, active compounds read low 0.994 | locus YBL061C, strain skt5, active compounds read low 0.977 | locus YBR009C, strain hhf1, active compounds read low 1.02 | locus YBR021W, strain FUR4, active compounds read low 1.03 | locus YBR023C, strain chs3, active compounds read low 0.978 | locus YBR171W, strain sec66, active compounds read low 1 | locus YBR229C, strain ROT2, active compounds read low 0.989 | locus YBR231C, strain swc5, active compounds read low 0.987 | locus YBR279W, strain paf1, active compounds read low 0.982 | locus YCL011C, strain gbp2, active compounds read low 1.02 | locus YCL016C, strain dcc1, active compounds read low 0.99 | locus YCL029C, strain bik1, active compounds read low 1.01 | locus YCL061C, strain MRC1, active compounds read low 1.01 | locus YCL069W, strain vba3, active compounds read low 0.998 | locus YCR088W, strain abp1, active compounds read low 0.988 | locus YDL005C, strain med2, active compounds read low 1 | locus YDL035C, strain GPR1, active compounds read low 1.01 | locus YDL040C, strain nat1, active compounds read low 0.955 | locus YDL074C, strain BRE1, active compounds read low 1.05 | locus YDL101C, strain DUN1, active compounds read low 1.01 | locus YDL134C, strain PPH21, active compounds read low 1.02 | locus YDL185W, strain tfp1, active compounds read low 1.01 | locus YDL192W, strain arf1, active compounds read low 1.01 | locus YDR001C, strain nth1, active compounds read low 0.992 | locus YDR069C, strain doa4, active compounds read low 0.998 | locus YDR101C, strain arx1, active compounds read low 1.01 | locus YDR137W, strain rgp1, active compounds read low 0.947 | locus YDR159W, strain sac3, active compounds read low 0.948 | locus YDR162C, strain NBP2, active compounds read low 1.03 | locus YDR195W, strain ref2 1.03 | locus YDR297W, strain sur2, active compounds read low 1 | locus YDR318W, strain mcm21, active compounds read low 1 | locus YDR334W, strain swr1, active compounds read low 0.99 | locus YDR335W, strain msn5, active compounds read low 1 | locus YDR388W, active compounds read low 1.01 | locus YDR392W, strain spt3, active compounds read low 0.866 | locus YDR502C, strain sam2, active compounds read low 1 | locus YEL003W, strain gim4, active compounds read low 1 | locus YEL037C, strain rad23, active compounds read low 0.984 | locus YEL061C, strain CIN8 (second series), active compounds read low 0.979 | locus YEL061C, strain CIN8, active compounds read low 0.999 | locus YER015W, strain faa2, active compounds read low 1.01 | locus YER016W, strain bim1, active compounds read low 0.971 | locus YER110C, active compounds read low 1.02 | locus YER111C, strain swi4, active compounds read low 0.985 | locus YER155C, strain BEM2 (second series), active compounds read low 1.01 | locus YER155C, strain BEM2, active compounds read low 0.992 | locus YER167W, strain BCK2, active compounds read low 1.02 | locus YFR010W, strain ubp6, active compounds read low 0.975 | locus YGL078C, strain dbp3, active compounds read low 1.01 | locus YGL086W, strain mad1, active compounds read low 1.02 | locus YGL167C, strain pmr1, active compounds read low 0.942 | locus YGL173C, strain kem1, active compounds read low 0.983 | locus YGL227W, strain vid30, active compounds read low 1 | locus YGL240W, strain doc1, active compounds read low 0.964 | locus YGL248W, strain PDE1, active compounds read low 1.01 | locus YGL253W, strain hxk2, active compounds read low 0.977 | locus YGR078C, strain PAC10, active compounds read low 1.01 | locus YGR135W, strain pre9, active compounds read low 1.01 | locus YGR252W, strain gcn5, active compounds read low 1.11 | locus YHR013C, strain ard1, active compounds read low 0.966 | locus YHR027C, strain rpn1, active compounds read low 1 | locus YHR030C, strain SLT2, active compounds read low 1 | locus YHR079C, strain IRE1 (second series), active compounds read low 0.997 | locus YHR094C, strain hxt1, active compounds read low 1.01 | locus YHR129C, strain ARP1, active compounds read low 1 | locus YHR142W, strain chs7, active compounds read low 0.985 | locus YHR200W, strain rpn10, active compounds read low 1.02 | locus YIL066C, strain RNR3, active compounds read low 1.03 | locus YIL073C, strain SPO22, active compounds read low 1.09 | locus YIL125W, strain kgd1, active compounds read low 1.02 | locus YIR030C, strain dcg1, active compounds read low 0.998 | locus YJL092W, strain hpr5, active compounds read low 0.992 | locus YJL095W, strain BCK1 (second series), active compounds read low 0.975 | locus YJL095W, strain BCK1, active compounds read low 1.02 | locus YJL115W, strain asf1, active compounds read low 0.996 | locus YJL129C, strain trk1, active compounds read low 1.01 | locus YJL134W, strain LCB3, active compounds read low 0.998 | locus YJL154C, strain vps35, active compounds read low 0.972 | locus YJL164C, strain tpk1, active compounds read low 1.01 | locus YJL166W, strain qcr8, active compounds read low 1.01 | locus YJL168C, strain set2, active compounds read low 0.996 | locus YJL187C, strain SWE1 (second series), active compounds read low 1.02 | locus YJL187C, strain SWE1, active compounds read low 0.975 | locus YJR043C, strain POL32, active compounds read low 1.04 | locus YKL009W, strain mrt4, active compounds read low 1.01 | locus YKL068W, active compounds read low 0.988 | locus YKL085W, strain MDH1 (second series), active compounds read low 1 | locus YKL085W, strain MDH1, active compounds read low 1 | locus YKL160W, strain elf1, active compounds read low 0.982 | locus YKL190W, strain CNB1, active compounds read low 1.01 | locus YKR001C, strain vps1, active compounds read low 1.04 | locus YKR026C, strain gcn3, active compounds read low 0.996 | locus YKR091W, strain srl3, active compounds read low 0.989 | locus YLL001W, strain dnm1, active compounds read low 0.992 | locus YLL026W, active compounds read low 1 | locus YLL041C, strain sdh2, active compounds read low 0.988 | locus YLR027C, strain aat2, active compounds read low 0.986 | locus YLR039C, strain RIC1, active compounds read low 1.02 | locus YLR058C, strain SHM2, active compounds read low 1 | locus YLR102C, strain apc9, active compounds read low 1.01 | locus YLR221C, strain rsa3, active compounds read low 1.01 | locus YLR258W, strain gsy2, active compounds read low 0.998 | locus YLR262C, strain YPT6 (second series), active compounds read low 0.979 | locus YLR262C, strain YPT6, active compounds read low 1.03 | locus YLR268W, strain sec22, active compounds read low 1.02 | locus YLR320W, strain mms22, active compounds read low 0.946 | locus YLR330W, strain CHS5, active compounds read low 0.998 | locus YLR342W, strain FKS1 (second series), active compounds read low 1.05 | locus YLR342W, strain FKS1, active compounds read low 0.978 | locus YLR357W, strain rsc2, active compounds read low 1.02 | locus YLR370C, strain arc18, active compounds read low 0.973 | locus YLR371W, strain rom2, active compounds read low 1.01 | locus YLR384C, strain iki3, active compounds read low 0.961 | locus YLR418C, strain cdc73, active compounds read low 1.07 | locus YML016C, strain PPZ1, active compounds read low 1 | locus YML032C, strain rad52, active compounds read low 1.02 | locus YML120C, strain ndi1, active compounds read low 1.01 | locus YML124C, strain tub3, active compounds read low 1.03 | locus YMR058W, strain fet3, active compounds read low 0.988 | locus YMR078C, strain ctf18, active compounds read low 1.01 | locus YMR125W, strain sto1, active compounds read low 0.997 | locus YMR129W, active compounds read low 0.999 | locus YMR205C, strain PFK2, active compounds read low 0.981 | locus YMR223W, strain ubp8, active compounds read low 1 | locus YMR231W, strain pep5, active compounds read low 0.974 | locus YMR263W, strain SAP30, active compounds read low 1.02 | locus YMR307W, strain GAS1, active compounds read low 1.03 | locus YNL067W, strain RPL9B, active compounds read low 1.02 | locus YNL071W, strain lat1, active compounds read low 0.997 | locus YNL209W, strain ssb2, active compounds read low 1.01 | locus YNL233W, strain BNI4, active compounds read low 1.03 | locus YNL248C, strain rpa49, active compounds read low 0.995 | locus YNL250W, strain rad50, active compounds read low 1.02 | locus YNL271C, strain bni1, active compounds read low 1.02 | locus YNL298W, strain CLA4, active compounds read low 1.03 | locus YNL307C, strain MCK1, active compounds read low 1 | locus YNL322C, strain KRE1 (second series), active compounds read low 1.02 | locus YNR049C, strain mso1, active compounds read low 0.982 | locus YNR052C, strain pop2, active compounds read low 1.01 | locus YOL006C, strain TOP1, active compounds read low 1.29 | locus YOL012C, strain htz1 1.01 | locus YOL147C, strain pex11, active compounds read low 0.999 | locus YOR001W, strain rrp6, active compounds read low 0.988 | locus YOR061W, strain CKA2, active compounds read low 1 | locus YOR069W, strain VPS5, active compounds read low 1.01 | locus YOR070C, strain gyp1, active compounds read low 0.974 | locus YOR080W, strain dia2, active compounds read low 0.977 | locus YOR083W, strain WHI5, active compounds read low 1.03 | locus YOR106W, strain vam3, active compounds read low 1.03 | locus YOR136W, strain idh2, active compounds read low 1.04 | locus YOR144C, strain elg1, active compounds read low 1 | locus YOR184W, strain ser1, active compounds read low 0.995 | locus YOR265W, strain rbl2, active compounds read low 0.981 | locus YOR270C, strain vph1, active compounds read low 0.96 | locus YOR290C, strain snf2, active compounds read low 0.999 | locus YOR316C, strain cot1, active compounds read low 1 | locus YPL051W, strain arl3, active compounds read low 0.976 | locus YPL055C, strain LGE1, active compounds read low 1.07 | locus YPL078C, strain atp4, active compounds read low 0.996 | locus YPL106C, strain sse1, active compounds read low 1.07 | locus YPL240C, strain hsp82, active compounds read low 1 | locus YPR119W, strain clb2, active compounds read low 1 | locus YPR141C, strain kar3, active compounds read low 1.01 | locus YPR163C, strain tif3, active compounds read low 1.02 | locus YPR167C, strain met16, active compounds read low 0.992 | strain wtn01, active compounds read low 1.03
